Assay outcomes as filed in PubChem.
Mtb UGM inh = M. tuberculosis UGM enzyme inhibitors, primary screen, biochemical, fluorescence polarization, single point; purified UGM, fluorescence polarization probe displacement; inhibition, % at 10 µM; actives 0.06% (n = 320,000); AID 504406, 2011; in the data active means inhibition above about 10%, passing the limit was not always enough
FadD28 FP inh = inhibitors of FadD28 bisubstrate probe binding, primary screen, biochemical, fluorescence polarization, single point; Mycobacterium tuberculosis FadD28 fatty-acid-AMP ligase; inhibition, % at 12.5 µM; actives 0.22% (n = 360,000); AID 588549, 2011; in the data active means inhibition above about 8.5%, passing the limit was not always enough
TcdB GH inh = TcdB glycohydrolase inhibitors, primary screen, biochemical, single point, plate reader; Toxin B (Clostridioides difficile), P18177; inhibition, % at 9.99 µM; TcdB glycohydrolase enzymatic assay; AID 652162, 2013; actives 0.24% (n = 350,000); in the data active means inhibition above about 10%
Mtb BioA inh = M. tuberculosis BioA enzyme inhibitors, primary screen, biochemical, plate reader, single point, HTS; 7,8-diaminopelargonic acid synthase BioA (Mycobacterium tuberculosis); purified M. tuberculosis BioA enzyme; inhibition, % at 9.99 µM; actives 0.096% (n = 360,000); in the data active means inhibition above about 40%
Rv3671c inh = Rv3671c serine protease inhibitors, primary screen, biochemical, fluorescence polarization, M. tuberculosis H37Rv | inhibition, % at 5.96 µM | actives 0.048% (n = 320,000) | AID 2606, 2010; in the data active means inhibition above about 38%;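 further: extracellular domain of Rv3671c used as enzyme; 0% = enzyme with DMSO and 100% = no enzyme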
RecA splice inh = Mtb RecA intein splicing inhibitors, primary screen, biochemical, fluorescence, HTS | Protein RecA (Mycobacterium tuberculosis (strain ATCC 25618 / H37Rv)), P9WHJ3 | cell-free RecA intein splicing | inhibition, % (no concentration beside the values) | actives 0.75% (n = 290,000) | AID 2221, 2009; in the data active means inhibition above about 30%;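 further: 0% = vehicle wells and 100% = reference inhibitor control wells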
Target sequence (P9WHJ3 whole entry, looked up, canonical isoform): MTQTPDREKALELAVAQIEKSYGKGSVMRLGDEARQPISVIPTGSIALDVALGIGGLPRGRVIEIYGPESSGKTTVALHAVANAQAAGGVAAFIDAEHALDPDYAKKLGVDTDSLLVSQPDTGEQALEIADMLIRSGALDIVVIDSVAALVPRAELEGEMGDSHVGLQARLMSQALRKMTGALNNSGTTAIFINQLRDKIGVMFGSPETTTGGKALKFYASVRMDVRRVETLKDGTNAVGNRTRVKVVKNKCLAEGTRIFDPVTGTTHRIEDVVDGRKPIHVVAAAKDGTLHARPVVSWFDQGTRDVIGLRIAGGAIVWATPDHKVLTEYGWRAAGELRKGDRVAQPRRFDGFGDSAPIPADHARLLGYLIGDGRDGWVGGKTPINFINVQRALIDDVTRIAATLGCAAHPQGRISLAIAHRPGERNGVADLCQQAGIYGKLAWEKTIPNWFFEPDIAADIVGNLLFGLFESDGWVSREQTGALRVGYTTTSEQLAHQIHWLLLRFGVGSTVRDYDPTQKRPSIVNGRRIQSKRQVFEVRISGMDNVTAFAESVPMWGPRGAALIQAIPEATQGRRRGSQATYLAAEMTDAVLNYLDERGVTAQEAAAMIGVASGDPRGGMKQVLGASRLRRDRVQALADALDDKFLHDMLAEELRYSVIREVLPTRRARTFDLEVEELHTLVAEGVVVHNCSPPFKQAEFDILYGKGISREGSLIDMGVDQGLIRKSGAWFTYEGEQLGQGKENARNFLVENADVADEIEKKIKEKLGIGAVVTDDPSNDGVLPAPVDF
An asterisk follows results filed as active; ? = inconclusive; . = no result shown. The list is not random: actives were taken first. Their share in the collection is about 0.97%.

SMILES	Mtb UGM inh	FadD28 FP inh	TcdB GH inh	Mtb BioA inh	Rv3671c inh	RecA splice inh
O=C(c1ccc2c(c1)OCO2)N1CC[C@@H]2[C@@H](CO)Nc3ccc(-c4ccc(F)cc4)cc3[C@@H]21	.	.	2	10	.	.
C[C@@H]1CN([C@H](C)CO)C(=O)c2cccc(NS(=O)(=O)c3ccc(F)cc3)c2O[C@@H]1CN(C)CC1CCCCC1	.	.	1	1	.	.
C[C@H](CO)N1C[C@H](C)[C@@H](CN(C)C(=O)Nc2ccc(C(F)(F)F)cc2)OCCCC[C@H](C)Oc2ccc(NC(=O)Nc3cccc4ccccc34)cc2C1=O	.	.	0	2	.	.
COc1ccc(OC)c(-c2oc3ccccc3c(=O)c2O)c1	2	-2	.	1	4	-1
Cc1[nH]n(C(N)=S)c(=O)c1C(c1ccccc1)C(C#N)C#N (stereo unspecified)	0	1	.	-1	-4	43*
NNC(=O)CCc1nc2ccc(O)cc2[nH]1	2	-2	14*	1	-2	-6
O=c1[nH]c(=S)[nH]c2nc(-c3ccccc3)cnc12	3	-3	2	.	-6	-4
COc1ccccc1Nc1ccc2c(O)cc(S(=O)(=O)O)cc2c1	.	70*	2	2	.	.
C[C@@H]1CN([C@H](C)CO)C(=O)c2cc(NC(=O)c3ccccc3)ccc2O[C@@H](C)CCCCO[C@H]1CN(C)Cc1ccc2c(c1)OCO2	.	.	0	0	.	.
Cc1ccc(C)c(NC2=C(Cl)C(=O)OC2OC(=O)c2ccco2)c1 (stereo unspecified)	2	-7	1	2	1	46*
Cc1ccc([N+](=O)[O-])cc1S(=O)(=O)N(C(=O)c1ccncc1)c1ccc2oc3c(c2c1)CCCC3	0	-2	3	.	-26	43*
CCCCCCCN1C(N(C)C)=NC[C@@H]1Cc1ccccc1	2	-1	13*	3	3	.
C[C@@H]1CN([C@@H](C)CO)C(=O)c2cc(NC(=O)Nc3ccc(C(F)(F)F)cc3)ccc2O[C@@H](C)CCCCO[C@H]1CN(C)Cc1ccncc1	.	.	-1	0	.	.
COc1ccc(Cc2nc(=S)[nH][nH]2)cc1Br	-3	-3	1	0	11	.
CC(C)NC(=O)N(C)C[C@@H]1OCCCC[C@H](C)Oc2ccc(NC(=O)Nc3ccc(C(F)(F)F)cc3)cc2C(=O)N([C@H](C)CO)C[C@@H]1C	.	.	0	0	.	.
C[C@H](CO)N1C[C@H](C)[C@@H](CN(C)Cc2ccc(Cl)c(Cl)c2)OCCCC[C@H](C)Oc2ccc(NS(=O)(=O)c3ccc(Cl)cc3)cc2C1=O	.	.	0	-1	.	.
N#CC1=C(N)Oc2cc(O)ccc2C1c1cccnc1 (stereo unspecified)	-8	-3	-1	2	4	.
COCCNc1nc2cc(-c3ccc(F)cc3)sc2c(=O)n1C	.	0	1	-4	.	.
Cc1ccc(-n2nc(C(=O)NN)c(C)c(C#N)c2=O)cc1Cl	-1	-1	-1	-1	-4	11
Cc1ccc(S(=O)(=O)N(C)C[C@H]2OCCCC[C@@H](C)Oc3ccc(NC(=O)Nc4cccc5ccccc45)cc3C(=O)N([C@H](C)CO)C[C@@H]2C)cc1	.	.	-1	-3	.	.
COC(=O)c1ccccc1Sc1ncnc2onc(C)c12	-3	1	2	.	-5	46*
O=C(CSc1nnc(CNc2ccc(Cl)cc2)o1)Nc1nc2c(s1)CCCC2	1	15*	.	0	5	.
COCC(=O)Nc1ccc2c(c1)OC[C@H](C)N(C(=O)c1ccccc1)C[C@@H](C)[C@@H](OC)CN(C)C2=O	.	.	1	0	.	.
CN(C)CCNc1cccc2sc3ccc(O)cc3c(=O)c12	.	0	39*	.	.	.
N=C1/C(=C\c2ccc(OC(=O)c3ccc(F)cc3)cc2)C(=O)N=C2SC(N3CCOCC3)=NN12	0	-1	0	0	4	39*
SMILES	Mtb UGM inh	FadD28 FP inh	TcdB GH inh	Mtb BioA inh	Rv3671c inh	RecA splice inh
COc1cc(/C=C2\C(=O)NN(c3ccc(C)cc3)C2=O)cc([N+](=O)[O-])c1O	2	?	-5	.	7	1
CCOc1ccc(NC(=O)c2ccc(CC)s2)c([N+](=O)[O-])c1	0	2	10*	-3	0	-5
Cc1ccccc1N(Cc1cc(=O)[nH]c2ccccc12)C(=O)CCl	1	-1	0	-2	9	48*
CC(=O)NC1N=C(C)N(c2ccccc2)C1=O (stereo unspecified)	0	-2	.	-3	-4	52*
COc1ccc(/C=N/NC(=O)c2nn(-c3ccc(C)c(C)c3)c(=O)c3ccccc23)cc1	5	-2	.	.	-21	-1
CCC1Nc2ncnc(N3CCc4ccccc4C3)c2N(Cc2ccc(Cl)cc2)C1=O (stereo unspecified)	0	-4	0	-2	0	.
Nc1ccc(C(=O)N/N=C/c2cn(Cc3ccccc3F)c3ccccc23)cc1	3	1	1	0	.	1
COc1ccc(/C=N/N=C2/NC(=O)C(CC(=O)NC(N)=O)S2)cc1 (stereo unspecified)	2	0	11*	-1	2	-1
CCCCn1c(N)c(N(CC)C(=O)c2cccs2)c(=O)[nH]c1=O	-4	1	11*	-2	-2	.
COCCCNC(=O)Cn1cc(/C=C2\C(=O)NC(=O)N(c3ccccc3F)C2=O)c2ccccc21	23*	3	.	-4	2	3
CCOc1ccc(C=NNc2ccc(S(=O)(=O)Nc3ccccc3C(=O)O)cc2[N+](=O)[O-])cc1	0	5	1	-3	10	.
C=CCOc1c(OC)cc(/C=N/Nc2cccc(C(=O)O)c2)c(Br)c1Br	2	16*	-3	2	16	6
CN1c2ccc(C#Cc3cccnc3)cc2[C@@H]2[C@@H](CCN2C(=O)C2CC2)[C@H]1CO	.	.	-4	5	.	.
CCOC(=O)C1=C(O)/C(=C/c2cn(CC(=O)NCC3CCCO3)c3ccccc23)SC1=Nc1ccc(C)cc1 (stereo unspecified)	22*	-2	.	-10	11	.
CSc1ccc(/C=N/Nc2cccc(C(=O)O)c2)cc1	.	13*	.	.	.	.
Cc1ccc(NCCN(C)C)c2c(=O)c3cc(O)ccc3sc12	.	1	21*	.	.	.
O=C(C[C@H]1CC[C@H]2[C@@H](COC[C@@H](O)CN2Cc2ccccc2)O1)NCCc1ccccc1	.	.	15*	0	.	.
CC(=O)c1cccc(-c2ccnc3c2CC(C(=O)NCc2ccccc2)O3)c1 (stereo unspecified)	.	-2	10*	-1	.	.
Cc1ccc(NC(=O)CN2C(=O)N/C(=C/c3cccn3-c3ccc(C(=O)O)cc3)C2=O)cc1	1	18*	.	.	2	.
NC(=O)[C@H]1[C@@H]2C(=O)O[C@@H](c3ccccc3)[C@@H](c3ccccc3)N2[C@@H](c2ccc(O)cc2)[C@]12C(=O)Nc1ccc(C#CC3(O)CCCCCC3)cc12	.	.	2	.	.	.
COc1ccc(/C=N\NC(=O)CCN2CCN(c3ccccc3)CC2)cc1OC	2	-1	.	0	-1	-3
CCN(C[C@@H]1[C@@H](c2ccccc2)[C@@H](CO)N1CC1CC1)C(=O)c1ccccc1F	.	.	0	.	.	.
